# In the supplement of paper PMC11577813, “Eurasian spruce bark beetle detects lanierone using a highly expressed specialist odorant receptor, present in several functional sensillum types” (BMC Biology, 2024):
# ± gives the standard deviation of the averaged measurements.
# Tests used:
# Assay in all cases: net action potential response of A-neuron (blank-subtracted) (spikes/s (Hz)); higher = stronger excitation
# Conditions in all cases: 10 µg on filter paper; neuron: A neuron (large spike amplitude)
# [1] = tested on: (+)-isopinocamphone A-neuron OSN class
# Summary of the method: (§1)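 A humidified, charcoal-filtered airstream of 1.8 L/min passed over one fixed antenna of a live lab-reared adult Ips typographus during single sensillum recording with tungsten electrodes. Stimuli were 0.5 s pulses at 0.3 L/min from a pipette holding filter paper with 10 μg of compound in paraffin oil. Firing of the large-amplitude A-neuron or small-amplitude B-neuron was taken as a spike rate after pre-stimulus subtraction in AutoSpike, conversion to spikes/s, blank subtraction and averaging across sensilla. The windows were 0.5 s long, with 1–4 sensilla.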
# [2] = tested on: (5S,7S)-trans-conophthorin A-neuron OSN class
# Summary of the method: as §1
# [3] = tested on: myrcene A-neuron OSN class
# Summary of the method: as §1
# [4] = tested on: p-cymene A-neuron OSN class
# Summary of the method: as §1
Compound,net action potential response [1],net action potential response [2],net action potential response [3],net action potential response [4]
C=CCc1ccc(OC)cc1 [Estragole],-1.33 ± 1.1,-0.5 ± 6.6,-2,9.33 ± 7
Cc1ccccc1 [Toluene],0.667 ± 3.1,4 ± 2.3,6,2 ± 4
O=Cc1ccccc1 [Benzaldehyde],21.3 ± 15,-4 ± 2,4,2 ± 2
